Consider 39 compounds from PubChem BioAssay (NCI).

About 83,000 compounds went through this panel and 20% of them were active in at least one assay; those are over-represented in the sample as a whole.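 Compound tested at a single concentration for 48 hours in 96-well plates; a percent growth value below 10 was scored as active.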 The source made the active and inactive calls.

The first test has as its system HS 578T breast. The test is described as follows: NCI-60 one-dose screen, 48 h (100 = growth as untreated, 0 = no growth, -100 = all killed). The conditions noted are these: 10 µM.
Consider `Cc1ccc(CNC(=O)Cc2ccc3c(c2)CN(C2CCC(=O)NC2=O)C3=O)cc1` (stereo unspecified), for which the growth is -15.4% (active).

In the case of `CC1(c2ccccc2)NC(=O)N(CC(=O)Nc2ccc(C(=O)/C=C/c3ccc(Br)cc3)cc2)C1=O` (stereo unspecified), the growth was 53.4% (inactive). Consider `Cc1ccn2c(C(=O)c3ccccc3)cc(-c3cc(-c4ccc(N(C)C)cc4)c(C#N)c(N)n3)c2c1`, for which the growth is 33.2% (inactive).

Turning to `COc1cccc2nc(Nc3ccc(F)c(NC(=O)c4ccc(CN5CCN(C)CC5)c(C(F)(F)F)c4)c3)ccc12`, the growth was 6.57% (active). For the compound `O=C(Nc1cccc(C(F)(F)F)c1)c1cncc(C#Cc2cnc3ccc(N4CCOCC4)nn23)c1`, the growth is -22.4% (active). `O=C(CNc1nc(-c2ccccc2)cs1)Nc1ccc([N+](=O)[O-])cc1`: the growth is 21.8% (inactive).

With `COc1ccsc1/C=N/NC(=O)c1[nH]c2ccc(Br)cc2c1-c1ccccc1`, the growth was -1.24% (active).

On to `CCOC(=O)C1NN(c2ccc(S(N)(=O)=O)cc2)c2nc3nc(-c4cccs4)cc(-c4cccs4)c3c(=O)n21` (stereo unspecified), for which the growth is 8.11% (active).

With `Nc1cc(-c2cccc(C(=O)NCc3ccc4c(c3)OCO4)c2)ccn1`, the growth is 94.4% (inactive). `O=c1c2ccccc2nc(COc2ccccc2)n1/N=C/c1ccc(N2CCCC2)cc1`: the growth is 94.8% (inactive). With `O=C(CNc1nc(-c2ccccc2)cs1)Nc1cccc([N+](=O)[O-])c1`, the growth was -19.2% (active).

Consider `C#CCNC(=O)[C@]12CCC(C)(C)C[C@H]1C1=CC[C@@H]3[C@@](C)(CCC#N)[C@H](C(=C)C)CC[C@@]3(C)[C@]1(C)CC2`, for which the growth was 79.4% (inactive).

For the compound `Cc1ccc(/C(CSc2nnc(-c3c[nH]c4ccccc34)n2-c2ccccc2)=N/O)cc1`, the growth was -53.5% (active). `COC1=C[C@]23CCC(=O)N2CCc2cc4c(cc2[C@@H]3[C@@H]1OC(=O)CCCC(C)C)OCO4`: the growth was 71.8% (inactive).

As for `Cc1ccc(-c2nc3ccc(C(=O)N=Nc4c(O)[nH]c5ccc([N+](=O)[O-])cc45)cc3[nH]2)cc1`, the growth was 74.6% (inactive).

`Cc1ccc(-c2nc(Nc3ccccc3C(=O)O)c3ccccc3n2)cc1`: the growth is -9.53% (active).

As to `CSc1nc(-c2cccc(C)c2)c2cc(-c3ccccc3)n(C)c2n1`, the growth is 9.16% (active). Turning to `CN(C)c1ccc(/C=C/C(=O)c2ccc(NC(=O)CN3C(=O)NC(C)(c4ccccc4)C3=O)cc2)cc1` (stereo unspecified), the growth was 78% (inactive). The same measure, in the same setting: with `COc1cc(/C=C/C(=O)c2ccc(NC(=O)CN3C(=O)NC(C)(c4ccccc4)C3=O)cc2)cc(OC)c1OC` (stereo unspecified) the figure was 39.3% (inactive). Consider `O=C(O)CCCCCCCCCCN1C(=O)/C(=C/c2cnc(-c3ccc(Cl)cc3)s2)SC1=S`, for which the growth was 58.6% (inactive). Regarding `O=C(Nc1cccc(C(F)(F)F)c1)c1cncc(C#Cc2cnc3cccnn23)c1`, the growth is 45.7% (inactive). Consider `CC1(c2ccccc2)NC(=O)N(CC(=O)Nc2ccc(C(=O)/C=C/c3ccccc3)cc2)C1=O` (stereo unspecified), for which the growth is 71.5% (inactive). Still for that read-out and setting: to `CN1C(=O)N(C)C2SC(N/N=C/c3ccccc3F)=NC21` (stereo unspecified) belongs 85.6% (inactive).

As to `COc1ccccc1C(=O)NNC(=O)CSc1nc2c(c(=O)[nH]1)CCCC2`, the growth was 108% (inactive).

Take `CCN1CCN(Cc2ccc(C(=O)Nc3cccc(-c4cn(-c5ccc6oc(=O)ccc6c5)nn4)c3)cc2C(F)(F)F)CC1`: the growth was -21.6% (active). For the compound `Cn1c(O)c(N=Nc2nc(-c3cc4ccccc4oc3=O)cs2)c2cc(Br)ccc21`, the growth is 17.5% (inactive). Same read-out and setting: with `O=C(c1ccc(Cl)cc1)C1[C@H](c2ccccc2Br)[C@@H](c2ccccc2)NC12C(=O)Nc1ccc(Br)cc12` (stereo partly specified) the figure was 12% (inactive). The same measure, in the same setting: to `C=C(C)[C@@H]1CC[C@]2(COP(=O)(OCC)OCC)CC[C@]3(C)[C@H](CC[C@@H]4[C@@](C)(CCCN)[C@H](C(=C)C)CC[C@]43C)[C@@H]12` belongs 31.3% (inactive). The same measure, in the same setting: with `O=C(COc1ccc(NC(=O)Nc2ccc(Cl)cc2)cc1)N=Nc1c(O)[nH]c2ccc([N+](=O)[O-])cc12` the figure was 13.7% (inactive). Regarding `CCN1CCN(c2ccc(NC(=O)Nc3ccc(-c4cc(C(=O)NC(C)C)c5ncccc5n4)cc3)cc2C(F)(F)F)CC1`, the growth is -37.7% (active). On the same count and under the same terms, with `CCOc1ccc(Nc2nc3ccccc3nc2Nc2ccc(OCC)cc2)cc1` the figure was 107% (inactive). As to `O=C(c1ccc(Cl)cc1)C1[C@H](c2ccc(Br)cc2)[C@@H](c2ccccc2)NC12C(=O)Nc1ccc(Br)cc12` (stereo partly specified), the growth was -16.6% (active).

Take `COc1cnc2c(c1)C(=O)c1c-2n(CCCNC(C)C)c(=O)c2cc(OC)c(OC)cc12`: the growth is 103% (inactive). Turning to `OCCCNc1oc(-c2ccccc2)nc1[P+](c1ccccc1)(c1ccccc1)c1ccccc1`, the growth was -13.3% (active).

Another test concerns NCI/ADR-RES ovarian. The description is as above. The conditions noted are these: 10 µM.
For the compound `Cc1ccc(CNC(=O)Cc2ccc3c(c2)CN(C2CCC(=O)NC2=O)C3=O)cc1` (stereo unspecified), the growth is -8.37% (active). The same measure, in the same setting: with `CC1(c2ccccc2)NC(=O)N(CC(=O)Nc2ccc(C(=O)/C=C/c3ccc(Br)cc3)cc2)C1=O` (stereo unspecified) the figure was 79.8% (inactive). On to `COc1ccc(-c2cc(C(=O)N=Nc3c(O)[nH]c4ccccc34)c3ccccc3n2)cc1`, for which the growth was -14.4% (active). Same read-out and setting: to `Cc1ccn2c(C(=O)c3ccccc3)cc(-c3cc(-c4ccc(N(C)C)cc4)c(C#N)c(N)n3)c2c1` belongs 50.8% (inactive); to `COc1ccc(C(=O)/C=C/c2cc(C(F)(F)F)cc(C(F)(F)F)c2)cc1S(N)(=O)=O`, -34% (active).

In the case of `O=C(Nc1cccc(C(F)(F)F)c1)c1cncc(C#Cc2cnc3ccc(N4CCOCC4)nn23)c1`, the growth was -24% (active). Same read-out and setting: with `O=C(CNc1nc(-c2ccccc2)cs1)Nc1ccc([N+](=O)[O-])cc1` the figure was -20.4% (active).

`O=c1c2ccccc2nc(COc2ccccc2)n1/N=C/c1ccc(N2CCCC2)cc1`: the growth is 94.3% (inactive). `O=C(CNc1nc(-c2ccccc2)cs1)Nc1cccc([N+](=O)[O-])c1`: the growth is -61.4% (active).

As for `Cc1ccc(/C(CSc2nnc(-c3c[nH]c4ccccc34)n2-c2ccccc2)=N/O)cc1`, the growth is -68.4% (active).

Regarding `COC1=C[C@]23CCC(=O)N2CCc2cc4c(cc2[C@@H]3[C@@H]1OC(=O)CCCC(C)C)OCO4`, the growth is 74.9% (inactive).

For `Cc1ccc(-c2nc(Nc3ccccc3C(=O)O)c3ccccc3n2)cc1`, the growth was 5.16% (active). Take `CSc1nc(-c2cccc(C)c2)c2cc(-c3ccccc3)n(C)c2n1`: the growth was -19.6% (active). `CN(C)c1ccc(/C=C/C(=O)c2ccc(NC(=O)CN3C(=O)NC(C)(c4ccccc4)C3=O)cc2)cc1` (stereo unspecified): the growth was 86.6% (inactive). As for `COc1cc(/C=C/C(=O)c2ccc(NC(=O)CN3C(=O)NC(C)(c4ccccc4)C3=O)cc2)cc(OC)c1OC` (stereo unspecified), the growth was 102% (inactive). Same read-out and setting: to `O=C(Nc1cccc(C(F)(F)F)c1)c1cncc(C#Cc2cnc3cccnn23)c1` belongs 16.6% (inactive); to `CC1(c2ccccc2)NC(=O)N(CC(=O)Nc2ccc(C(=O)/C=C/c3ccccc3)cc2)C1=O` (stereo unspecified), 87.5% (inactive); to `CN1C(=O)N(C)C2SC(N/N=C/c3ccccc3F)=NC21` (stereo unspecified), 30.6% (inactive).

Take `COc1ccccc1C(=O)NNC(=O)CSc1nc2c(c(=O)[nH]1)CCCC2`: the growth was 104% (inactive). Still for that read-out and setting: to `CCN1CCN(Cc2ccc(C(=O)Nc3cccc(-c4cn(-c5ccc6oc(=O)ccc6c5)nn4)c3)cc2C(F)(F)F)CC1` belongs -100% (active); to `COc1ccc(CN2[C@H](C(=O)NCc3ccc(C(=O)NO)cc3)Cc3c([nH]c4ccccc34)[C@H]2C2CC2)cc1`, 84% (inactive); to `Cn1c(O)c(N=Nc2nc(-c3cc4ccccc4oc3=O)cs2)c2cc(Br)ccc21`, 68.4% (inactive). As to `[2H]C([2H])([2H])Oc1ccc2ncc(C#Cc3cncc(C(=O)Nc4ccc(CN5CCN(C)CC5)c(C(F)(F)F)c4)c3)n2n1`, the growth is -68% (active).

In the case of `Cc1ccc(/C=C/C(=O)c2ccc(S(=O)(=O)NCCNc3nc(Nc4ccc(F)cc4)nc(N(C)C)n3)cc2)cc1`, the growth is 14.7% (inactive). Regarding `CCOc1ccc(Nc2nc3ccccc3nc2Nc2ccc(OCC)cc2)cc1`, the growth is 65% (inactive).

Consider `COc1cnc2c(c1)C(=O)c1c-2n(CCCNC(C)C)c(=O)c2cc(OC)c(OC)cc12`, for which the growth was 29.1% (inactive). On the same count and under the same terms, to `OCCCNc1oc(-c2ccccc2)nc1[P+](c1ccccc1)(c1ccccc1)c1ccccc1` belongs 95% (inactive).
